Measured values published in PubChem BioAssay (Tox21).
Records with an inconclusive call do not appear. Activity calls are given as the source filed them. Unless noted, calls follow the shape of the full dose curve.

Assays:
[1] = qHTS assay to identify small molecule antagonists of the estrogen receptor beta (ER-beta) signaling pathway - cell viability counter screen (AID 1259382; active = well fitted curve in the direction sought with a large enough effect in the repeat runs; an effect the other way counts as inactive or inconclusive;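 also: HEK293T cells carrying ER-beta-UAS-bla reporter stimulated with estradiol; series mostly up to about 92 µM; nearly all actives have a fitted effect of over 55% in size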)
In short: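 Cytotoxicity counter screen multiplexed with the beta-lactamase antagonist assay: GripTite HEK293T ER-beta-bla cells were treated 16 hr with test chemicals in the presence of 1nM 17-beta-estradiol, and viability was measured by CellTiter-Glo.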

[2] = target: Estrogen receptor (Homo sapiens) (UniProt P03372); experiment: qHTS assay to identify small molecule agonists of the estrogen receptor alpha (ER-alpha) signaling pathway in the presence of an antagonist (AID 1259383); also: top concentration of the series differs between compounds; nearly all actives have a fitted effect of over 15% in size
In short: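 Agonist-mode confirmation in the presence of the ER antagonist ICI-182,780 at 10.0nM final. Breast-derived VM7Luc4E2 reporter cells were exposed to compounds for 22hr, and ERE-driven luciferase was quantified by luminescence.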

[3] = qHTS assay to identify small molecule agonists or antagonists of the thyroid stimulating hormone receptor (TSHR) signaling pathway - wild type cell line counter screen (AID 1259384)
In short: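 Wild-type HEK293 cells were plated 18 h at 37 C/5% CO2, pin-dosed with compound plus Ro20-1724 medium, held 30 min at room temperature, then given cAMP-d2 and anti-cAMP-cryptate; fluorescence was read after 1 h. Fifteen concentrations, triplicate.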

[4] = target: Thyrotropin receptor (Homo sapiens) (UniProt P16473); experiment: qHTS assay to identify small molecule antagonists of the thyroid stimulating hormone receptor (TSHR) signaling pathway (AID 1259385); also: nearly all actives have a fitted effect of over 20% in size
In short: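 TSHR-HEK293 cells were plated and held 18 h at 37C/5% CO2, then given compound plus Ro20-1724 and stimulated with TSH at 1.5 ng/mL final. After 30 min at room temperature, cAMP was detected with cAMP-d2/anti-cAMP-cryptate (1 h) by fluorescence.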

[5] = target: Progesterone receptor (Homo sapiens) (UniProt P06401); experiment: qHTS assay to identify small molecule agonists of the progesterone receptor (PR) signaling pathway (AID 1346784); also: nearly all actives have a fitted effect of over 30% in size
In short: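 HEK 293T PR-UAS-bla reporter cells, 2% charcoal-stripped FBS; 6 hr settle at 37C/5% CO2, compound (DMSO) 16 hr, LiveBLAzer B/G FRET substrate 2 hr RT, fluorescence intensity read.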

[6] = target: Progesterone receptor (Homo sapiens) (UniProt P06401); experiment: qHTS assay to identify small molecule antagonists of the progesterone receptor (PR) signaling pathway (AID 1346795; active = well fitted inhibition curve with a large enough effect in the signal ratio in the repeat runs, not every such curve was filed as active; the % refers to the signal ratio)
In short: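 Beta-lactamase reporter, HEK293T PR-UAS-bla line; 2% charcoal-stripped FBS; 6 hr pre-incubation, 37C/5% CO2. Compound + R5020 1 nM final, 16 hr. LiveBLAzer B/G FRET substrate, 2 hr RT; fluorescence intensity read.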

[7] = qHTS assay to identify small molecule antagonists of the progesterone receptor (PR) signaling pathway - cell viability counter screen (AID 1346798; active = well fitted curve in the direction sought with a large enough effect in the repeat runs; an effect the other way counts as inactive or inconclusive; also: series mostly up to about 92 µM; nearly all actives have a fitted effect of over 50% in size)
In short: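 Luminescence readout (CellTiter-Glo, 30 min, RT) of viability in PR-UAS-bla HEK293T cells exposed to compound and R5020 agonist for 16 hr at 37C, 5% CO2; run in the same wells as the beta-lactamase reporter read.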

[8] = qHTS assay to identify small molecule agonists of the progesterone receptor (PR) signaling pathway - cell viability counter screen (AID 1346799); also: nearly all actives have a fitted effect of over 45% in size
In short: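 HEK293T PR-UAS-bla, 3,000 cells/well, 2% charcoal-stripped FBS; 6 h settle, compound 16 h at 37C/5% CO2; LiveBLAzer 2 h RT, then CellTiter-Glo 30 min RT, luminescence read.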

[9] = qHTS assay to identify small molecule agonists of the estrogen receptor alpha (ER-alpha) signaling pathway in the presence of an antagonist - cell viability counter screen (AID 1259386; active = well fitted curve in the direction sought with a large enough effect in the repeat runs; an effect the other way counts as inactive or inconclusive;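 also: series mostly up to about 92 µM; cells exposed to compounds for 22 h at 37 °C before the viability read; nearly all actives have a fitted effect of over 30% in size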)
In short: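 Cytotoxicity was measured in parallel with the ERE-luciferase agonist screen, in the same wells. The cells were VM7Luc4E2, which endogenously express ER-alpha, and treatment was with compounds plus 10.0nM ICI-182,780 for 22hr.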
% is scaled to controls: 0 for no effect and ±100 for the full control effect.

Chain of Progesterone receptor (Homo sapiens) (P06401 whole entry, looked up): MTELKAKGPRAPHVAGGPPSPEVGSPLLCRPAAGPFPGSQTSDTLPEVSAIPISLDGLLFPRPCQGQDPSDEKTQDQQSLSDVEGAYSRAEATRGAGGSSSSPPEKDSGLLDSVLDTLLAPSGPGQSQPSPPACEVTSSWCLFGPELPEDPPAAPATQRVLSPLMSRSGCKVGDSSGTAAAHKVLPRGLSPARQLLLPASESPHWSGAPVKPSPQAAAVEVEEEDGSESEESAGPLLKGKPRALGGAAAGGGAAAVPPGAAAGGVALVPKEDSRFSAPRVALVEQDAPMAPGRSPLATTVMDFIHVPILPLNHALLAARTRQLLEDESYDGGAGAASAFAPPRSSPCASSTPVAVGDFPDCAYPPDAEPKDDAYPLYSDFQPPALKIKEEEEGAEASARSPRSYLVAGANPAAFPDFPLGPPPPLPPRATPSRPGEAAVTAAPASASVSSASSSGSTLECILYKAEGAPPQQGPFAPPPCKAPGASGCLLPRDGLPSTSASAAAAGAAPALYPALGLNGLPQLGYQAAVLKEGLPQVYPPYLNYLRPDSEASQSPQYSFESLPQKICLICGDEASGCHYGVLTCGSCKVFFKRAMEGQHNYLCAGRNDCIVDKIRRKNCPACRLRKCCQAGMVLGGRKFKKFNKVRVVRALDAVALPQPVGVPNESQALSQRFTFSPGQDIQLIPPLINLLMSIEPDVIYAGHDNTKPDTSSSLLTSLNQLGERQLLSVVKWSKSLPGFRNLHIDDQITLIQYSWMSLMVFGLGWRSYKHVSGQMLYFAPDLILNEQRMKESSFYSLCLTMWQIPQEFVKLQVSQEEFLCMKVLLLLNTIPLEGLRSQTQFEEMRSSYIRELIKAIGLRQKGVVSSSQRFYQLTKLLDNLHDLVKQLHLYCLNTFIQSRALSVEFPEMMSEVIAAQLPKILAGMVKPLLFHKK
Chain of Estrogen receptor (Homo sapiens) (P03372 whole entry, looked up): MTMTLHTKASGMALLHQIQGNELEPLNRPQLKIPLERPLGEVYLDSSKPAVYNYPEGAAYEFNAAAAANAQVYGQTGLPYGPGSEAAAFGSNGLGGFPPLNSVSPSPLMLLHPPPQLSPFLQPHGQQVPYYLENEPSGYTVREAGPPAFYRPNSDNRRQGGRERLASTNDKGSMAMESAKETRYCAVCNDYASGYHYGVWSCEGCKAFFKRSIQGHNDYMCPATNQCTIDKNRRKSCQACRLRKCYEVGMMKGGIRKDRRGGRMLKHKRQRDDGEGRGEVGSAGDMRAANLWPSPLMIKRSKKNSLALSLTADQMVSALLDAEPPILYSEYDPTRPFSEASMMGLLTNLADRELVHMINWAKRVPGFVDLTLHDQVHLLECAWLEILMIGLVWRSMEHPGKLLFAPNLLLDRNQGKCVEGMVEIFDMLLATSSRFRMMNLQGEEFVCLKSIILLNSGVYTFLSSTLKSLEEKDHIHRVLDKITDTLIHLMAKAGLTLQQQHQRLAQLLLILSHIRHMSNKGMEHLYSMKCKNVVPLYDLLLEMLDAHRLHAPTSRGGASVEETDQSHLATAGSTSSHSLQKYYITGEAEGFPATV
Chain of Thyrotropin receptor (Homo sapiens) (P16473 whole entry, looked up): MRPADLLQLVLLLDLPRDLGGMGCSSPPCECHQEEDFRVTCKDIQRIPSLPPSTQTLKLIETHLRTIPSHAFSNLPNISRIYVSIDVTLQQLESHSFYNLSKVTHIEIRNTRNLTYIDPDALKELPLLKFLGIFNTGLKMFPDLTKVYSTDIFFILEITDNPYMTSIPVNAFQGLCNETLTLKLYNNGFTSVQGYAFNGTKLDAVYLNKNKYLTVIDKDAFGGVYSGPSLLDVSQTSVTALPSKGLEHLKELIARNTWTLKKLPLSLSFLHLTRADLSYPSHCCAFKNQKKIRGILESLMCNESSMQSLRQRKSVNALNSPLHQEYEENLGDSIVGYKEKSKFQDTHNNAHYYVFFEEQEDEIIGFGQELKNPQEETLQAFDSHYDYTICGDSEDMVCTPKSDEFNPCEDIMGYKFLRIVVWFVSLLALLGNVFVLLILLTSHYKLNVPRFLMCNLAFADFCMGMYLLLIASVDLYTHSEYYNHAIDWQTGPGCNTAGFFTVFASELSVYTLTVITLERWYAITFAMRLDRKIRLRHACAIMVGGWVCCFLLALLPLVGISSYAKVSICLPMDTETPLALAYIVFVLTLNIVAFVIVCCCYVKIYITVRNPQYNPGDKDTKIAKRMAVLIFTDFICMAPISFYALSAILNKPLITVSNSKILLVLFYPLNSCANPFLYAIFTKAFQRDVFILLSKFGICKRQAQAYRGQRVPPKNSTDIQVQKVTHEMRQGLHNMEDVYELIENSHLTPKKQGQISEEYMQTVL

COC(=O)c1ccccc1C(=O)O
inactive: outcome [1] | Potency [2] | outcome [3] | outcome [4] | Potency [5] | Potency [6] | outcome [7] | outcome [8]

CNCCS(=O)(=O)O
inactive: outcome [1] | outcome [3] | outcome [4] | outcome [9] | Potency [5] | Potency [6] | outcome [7] | outcome [8]

CCCCCc1cccc(=O)o1
inactive: outcome [1] | Potency [2] | outcome [3] | outcome [4] | Potency [5] | Potency [6] | outcome [7] | outcome [8]

C=C(C)[C@@H]1CC=C(C)CC1
inactive: outcome [1] | Potency [2] | Potency [5] | Potency [6] | outcome [7] | outcome [8]

Cn1nnc2c(C(N)=O)ncn2c1=O
inactive: outcome [1] | Potency [2] | outcome [9] | Potency [5] | Potency [6] | outcome [7] | outcome [8]

CCCCCCCCCCCCCCC(=O)NC(CO)CCCCCCCCCCCCCC (stereo unspecified)
inactive: outcome [1] | Potency [2] | outcome [3] | outcome [9] | Potency [5] | Potency [6] | outcome [7] | outcome [8]

Cc1ncc([N+](=O)[O-])n1CC(C)O (stereo unspecified)
inactive: outcome [1] | Potency [2] | outcome [9] | Potency [5] | Potency [6] | outcome [7] | outcome [8]

CC(C)NCC(O)c1ccc2ccccc2c1 (stereo unspecified)
inactive: outcome [1] | outcome [3] | outcome [4] | outcome [9] | Potency [5] | Potency [6] | outcome [7] | outcome [8]

O/N=C/C=N/O
inactive: outcome [1] | outcome [3] | outcome [4] | outcome [9] | Potency [5] | Potency [6] | outcome [7] | outcome [8]

CC1=C(C(=O)O)N2C(=O)[C@@H](NC(=O)[C@H](N)c3ccccc3)[C@H]2SC1
inactive: outcome [1] | Potency [2] | outcome [9] | Potency [5] | Potency [6] | outcome [7] | outcome [8]

CC(C)(C)NC[C@H](O)COc1cccc2c1CCCC2=O
inactive: outcome [1] | Potency [2] | outcome [9] | Potency [5] | Potency [6] | outcome [7] | outcome [8]

C=CCN1C[C@H](C(=O)N(CCCN(C)C)C(=O)NCC)C[C@@H]2c3cccc4[nH]cc(c34)C[C@H]21
inactive: outcome [1] | Potency [2] | outcome [3] | Potency [5] | Potency [6] | outcome [7]

CCOC(CN1CCN(CC(C)C(=O)c2ccccc2)CC1)c1ccccc1 (stereo unspecified)
inactive: activity change, negative = cytotoxicity [1] -10.1% [at 19 µM] | cAMP activity change [3] 5.14% [at 18.9 µM] | activity change, negative = inhibition [4] 0.0091% [at 19 µM] | activity change, negative = cytotoxicity [9] -9.47% [at 19 µM] | activation [5] 0.845% [at 19 µM] | activity change, negative = inhibition [6] 8.35% [at 18.9 µM] | activity change, negative = cytotoxicity [7] 27.5% [at 18.9 µM] | activity change, negative = cytotoxicity [8] 2.31% [at 19 µM]

O=C(O)CONC(=O)c1ccccc1
inactive: outcome [1] | outcome [3] | outcome [4] | outcome [9] | Potency [5] | Potency [6] | outcome [7] | outcome [8]

Cc1ccnc(N)c1
inactive: outcome [1] | outcome [3] | outcome [4] | outcome [9] | Potency [5] | Potency [6] | outcome [7] | outcome [8]

O=Cc1cc2ccccc2o1
inactive: outcome [1] | outcome [3] | outcome [4] | outcome [9] | Potency [5] | Potency [6] | outcome [7] | outcome [8]

CC(C)=CCC[C@@](C)(O)[C@H]1CC=C(C)CC1
inactive: outcome [1] | outcome [3] | outcome [4] | outcome [9] | Potency [5] | Potency [6] | outcome [8]

CCC(=O)CC
inactive: outcome [1] | outcome [9] | Potency [5] | Potency [6] | outcome [7] | outcome [8]

CC(O)CC(C)O (stereo unspecified)
inactive: outcome [1] | outcome [3] | outcome [4] | Potency [5] | Potency [6] | outcome [7] | outcome [8]

CC(C)CCOC(=O)c1ccccc1
inactive: outcome [1] | outcome [3] | outcome [4] | outcome [9] | Potency [5] | Potency [6] | outcome [7] | outcome [8]

C=CCCCCCCCC
inactive: outcome [1] | outcome [3] | outcome [4] | outcome [9] | Potency [5] | outcome [7] | outcome [8]

CC(=O)O[Si](C)(OC(C)=O)OC(C)=O
inactive: outcome [1] | outcome [3] | outcome [9] | Potency [5] | Potency [6] | outcome [7] | outcome [8]

Cc1ccc(C)c([N+](=O)[O-])c1
inactive: outcome [1] | outcome [3] | outcome [4] | outcome [9] | outcome [7] | outcome [8]

CN(C)CC/C=C1/c2ccccc2COc2ccc(CC(=O)O)cc21
inactive: outcome [1] | outcome [3] | outcome [4] | outcome [9] | Potency [5] | Potency [6] | outcome [7] | outcome [8]

C=C(C)[C@@H]1CC=C(C)C(=O)C1
inactive: outcome [1] | outcome [3] | outcome [4] | outcome [9] | Potency [5] | Potency [6] | outcome [7] | outcome [8]

CC(=O)C(C)O (stereo unspecified)
inactive: outcome [1] | outcome [3] | outcome [4] | outcome [9] | Potency [5] | outcome [7] | outcome [8]
